{"source": "PubChem BioAssay (Tox21)", "note": "Records with an inconclusive call do not appear. Unmarked numbers belong to inactive results. The call rests on the fitted dose curve; in most records, active means well fitted activation curve with a large enough effect in the signal ratio in the repeat runs, with a control signal flat (not every such curve was filed as active); inconclusive means weak or mixed curves; inactive means flat fitted curve, though single readings scatter; the % refers to the signal ratio. On the % scale 0 is the no-effect control and ±100 the full control effect."}
{"assay": "qHTS assay for small molecule activators of the heat shock response signaling pathway (AID 743210)", "conditions": "HeLa HSE-bla reporter, beta-lactamase ratio, 5 h; series mostly up to 62.6 µM; activation: at the top concentration", "excerpt": "U.S. Tox21 Program National Center for Advancing Translational Sciences [NCATS] NIH Chemical Genomics Center [NCGC] U.S. Environmental Protection Agency [EPA] National Institutes of Environmental Health Sciences [NIEHS] National Toxicology Program [NTP] U.S. Food and Drug Administration [FDA] Tox21 Assay Overview: Various chemicals, environmental and physiological stress conditions may lead to the activation of heat shock response/ unfolded protein response (HSR/UPR). There are three heat shock transcription factors (HSFs) (HSF-1, -2, and -4) mediating transcriptional regulation of the human HSR. To identify the compounds that activate HSR signaling, HSE-bla HeLa cell line (Invitrogen, Carlsbad, CA, USA) containing a beta-lactamase reporter gene under the control of the heat shock response elements was used to screen the Tox21 10K compound library.\nTox21 Assay Protocol Summary: The CellSensor HSE-bla HeLa cells (Invitrogen, Carlsbad, CA, USA) were dispensed at 1500 cells/6uL/well into 1536-well black wall/clear bottom plates using a Multidrop combi (Thermo Fisher Scientific, Waltham, MA) dispenser. After the assay plates were incubated at 37 C and 5% CO2 overnight, 23 nL of compounds dissolved in DMSO, positive controls or DMSO only was transferred to the assay plate by a Pintool station (Kalypsys, San Diego, CA). The plates were incubated at 37 C for 5 h. After 1 uL of LiveBLAzerTM B/G FRET substrate was added using a Flying Reagent Dispenser (Beckman Coulter, Indianapolis, IN, USA), the plates were incubated at room temperature for 2.5 h, and fluorescence intensity was measured by an Envision plate reader (PerkinElmer, Shelton, CT)."}
{"smiles": "C#Cc1ccc(-c2ccccc2F)cc1", "activation": "2.27%"}
{"smiles": "COC(=O)Nc1nc2ccc(C(=O)c3ccccc3)cc2[nH]1", "activation": "0.461%"}
{"smiles": "CC/C=C\\CCCCCO", "activation": "-0.168%"}
{"smiles": "CCC(CC)(CC(=O)Nc1cccc(/C=C/c2nc(C3CCC3)cs2)c1)C(=O)O", "activation": "3%"}
{"smiles": "CCC(CC)C(C)CCOC(C)=O", "note": "(stereo not given)", "activation": "0.192%"}
{"smiles": "CC(C)=CCNc1ncnc2c1ncn2[C@@H]1O[C@H](CO)[C@@H](O)[C@H]1O", "activation": "2.38%"}
{"smiles": "O=C(/C=C/c1ccc(O)c(O)c1)O[C@@H](C(=O)O)[C@@H](OC(=O)/C=C/c1ccc(O)c(O)c1)C(=O)O", "activation": "0.0689%"}
{"smiles": "CC(=O)CC(=O)Nc1ccc(S(=O)(=O)O)cc1", "activation": "0%"}
{"smiles": "O=C1CCCCCCCCCCCCCCCO1", "activation": "-1.05%"}
{"smiles": "COc1ccc2cc1Oc1ccc(cc1)C[C@H]1c3c(cc4c(c3Oc3cc5c(cc3OC)CCN(C)[C@@H]5C2)OCO4)CCN1C", "activation": "-0.815%"}
{"smiles": "CCCc1ccc(OCC(=O)N2CCN(C(=O)COc3ccc(CCC)cc3OC)CC2)c(OC)c1", "activation": "-0.171%"}
{"smiles": "CC(C)(c1cc(Br)c(OCC(Br)CBr)c(Br)c1)c1cc(Br)c(OCC(Br)CBr)c(Br)c1", "note": "(stereo not given)", "activation": "-0.305%"}
{"smiles": "CC[C@H](C)COC(=O)/C=C/c1ccc(N=Cc2ccc(OC)cc2)cc1", "activation": "3.03%"}
{"smiles": "COc1cc(S(=O)(=O)O)c(C)cc1N=Nc1c(O)ccc2cc(S(=O)(=O)O)ccc12", "activation": "1.07%"}
{"smiles": "Cc1ccc(C)cc1", "activation": "-0.658%"}
{"smiles": "CCCCCCCCCCOC(=O)c1ccccc1C(=O)OCCCCCCCC", "activation": "-0.326%"}
{"smiles": "O=C(O)c1cc(=O)c2ccccc2o1", "activation": "-0.806%"}
{"smiles": "C=CCCC(=O)/C=C/C1C(C)=CCCC1(C)C", "note": "(stereo not given)", "activation": "-0.0362%"}
{"smiles": "CC(C)(C)CC(C)(C)c1ccc(Nc2ccc(C(C)(C)CC(C)(C)C)cc2)cc1", "activation": "0.375% [at 5.95 µM]"}
{"smiles": "CCCCNS(=O)(=O)c1ccc(C)cc1", "activation": "0.639%"}
{"smiles": "O=C(Nc1ccc2c(O)c(N=Nc3ccc(N=Nc4ccc(S(=O)(=O)O)cc4)cc3)c(S(=O)(=O)O)cc2c1)c1ccccc1", "activation": "-1.68%"}
{"smiles": "Cc1c(C)c2c(c(C)c1OC(=O)c1cccnc1)CC[C@@](C)(CCC[C@H](C)CCC[C@H](C)CCCC(C)C)O2", "activation": "-0.501%"}
{"smiles": "CC(C)CCOC(=O)/C=C/c1ccccc1", "activation": "-0.248% [at 81.1 µM]"}
{"smiles": "O=C(O)c1cc(-c2ccc(F)cc2F)ccc1O", "activation": "0.0111%"}
{"smiles": "Nc1ccc(C(=O)O)c(O)c1", "activation": "-2.14%"}
{"smiles": "CCCCCCOC(=O)C(C)CC", "note": "(stereo not given)", "activation": "-0.237%"}
{"smiles": "S=c1nccc[nH]1", "activation": "3.53%"}
{"smiles": "CC1(C)CCC[C@]2(C)[C@H]3CCO[C@]3(C)CC[C@@H]12", "activation": "-0.978%"}
{"smiles": "CN(C)C(=O)COC(=O)Cc1ccc(OC(=O)c2ccc(N=C(N)N)cc2)cc1", "activation": "-1.42%"}
{"smiles": "COc1cccc(OC)c1C(=O)O", "activation": "-0.637%"}
{"smiles": "CCCC(=O)OC(C)(C)Cc1ccccc1", "activation": "1.23%"}
{"smiles": "OCC(F)(F)F", "activation": "4.74% [at 81.1 µM]"}
{"smiles": "[Cl][Pt-2]([Cl])([Cl])[Cl]", "activation": "1.29% [at 81.1 µM]"}
{"smiles": "CC(C)OC(=O)C(O)(CC(=O)O)CC(=O)O", "activation": "-1.73%"}
{"smiles": "C[Si](Cl)(c1ccccc1)c1ccccc1", "activation": "1.79%"}
{"smiles": "COC1=C(OC)C(=O)C(CCCCCCCCCCO)=C(C)C1=O", "activation": "0%"}
{"smiles": "CCO[C@@H]1O[C@H](C(COCc2ccccc2)OCc2ccccc2)[C@H](OCc2ccccc2)[C@H]1O", "note": "(stereo not given in full)", "activation": "-0.268%"}
{"smiles": "CC[N+](CC)(CC)CCOc1ccc(/C=C/c2ccccc2)cc1", "activation": "-0.05%"}
{"smiles": "O=C(O)CN(CCN(CC(=O)O)CC(=O)O)CC(=O)O", "activation": "0.0247% [at 2.7 µM]"}
{"smiles": "Oc1ccccc1O", "activation": "5.37%"}
